Source: PubChem BioAssay (National Center for Advancing Translational Sciences (NCATS))
RE007 growth inh = qHTS Assay for Inhibitors of the HIV-1 protein Vpr | S. pombe RE007 Vpr strain, BacTiter-Glo ATP luminescence, 24 h | Potency, µM (series often up to 92.2 µM), for the others: top-dose activity change, negative = less growth, hits mostly inhibitors | hit rate 0.21% among 360,000 | AID 651644, 2012; active = well fitted falling curve with a large enough effect; inconclusive = small, poorly fitted or top-dose-only effect; inactive = no such curve, though single readings can be large or run the other way; note: % is set by controls: 0 for no effect and ±100 for the full control effect; nearly all actives have a fitted effect of over 50% in size
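Fission yeast RE007 carrying one integrated HIV-1 vpr copy, seeded at OD 0.01 in PMG+AL medium with 23 nL pinned compound. Grown 24 h at 30 degrees; viability read by BacTiter-Glo luminescence after 5 min.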
Sm TGR block = qHTS Assay for the Inhibitors of Schistosoma Mansoni Peroxiredoxins. Schistosoma mansoni thioredoxin glutathione reductase (TGR), Q962Y6. purified TGR, DTNB reduction, TNB absorbance 405 nm. Potency, µM (highest dose often 114 µM), for inactives: at the top dose activity change, negative = inhibition, most hits filed as inhibitors. hit rate 3% among 360,000; note: % is set by controls: 0 for no effect and ±100 for the full control effect; nearly all actives have a fitted effect of over 60% in size
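Kinetic colorimetric format: TGR-catalysed, NADPH-driven DTNB reduction monitored via TNB absorbance. Enzyme dispensed at 20 nM; compound exposure 15 min at room temperature before reaction start.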
AmpC inh no detg = qHTS Inhibitors of AmpC Beta-Lactamase (assay without detergent); P00811; AmpC nitrocefin hydrolysis, absorbance 480 nm, 0.0001% Triton; Potency, µM (series often up to 57.1 µM), for the others: at the highest dose activity change, negative = inhibition, most hits filed as inhibitors; hit rate 0.52% among 330,000; AID 485341, 2010;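 note: plate controls were no compound for no effect and no enzyme for full effect; nearly all actives have a fitted effect of over 20% in size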
Target sequence (P00811 whole entry, looked up): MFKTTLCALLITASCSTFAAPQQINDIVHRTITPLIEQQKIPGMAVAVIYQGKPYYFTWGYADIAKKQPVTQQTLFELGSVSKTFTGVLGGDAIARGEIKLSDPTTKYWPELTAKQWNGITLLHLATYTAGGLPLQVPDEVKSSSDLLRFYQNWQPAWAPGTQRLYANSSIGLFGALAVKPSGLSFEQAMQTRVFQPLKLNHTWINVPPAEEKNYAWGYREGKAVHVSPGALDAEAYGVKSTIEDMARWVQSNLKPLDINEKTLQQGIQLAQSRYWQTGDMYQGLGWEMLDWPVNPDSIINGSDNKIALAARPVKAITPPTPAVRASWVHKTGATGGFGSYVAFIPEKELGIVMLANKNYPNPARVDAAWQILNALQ
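20 mM phosphate pH 7.0 + 0.01% (detergent screen) or 0.0001% Triton X-100; 5.3 nM AmpC reagent; cpd preinc 15 min RT; nitrocefin (800 uM stock) to start; A480 q20 s × 4 min; Activity was normalised to no-enzyme and no-compound control wells.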
TbPYK inhibitor = qHTS of Trypanosoma Brucei Inhibitors. pyruvate kinase (Trypanosoma brucei), Q57TT1. TbPYK enzyme, Kinase-Glo Plus ATP luminescence, 45 min. Potency, µM (titrated, usually from 76.8 µM), without a hit: at the top dose activity, negative = inhibition, usual class: inhibitors. hit rate 0.12% among 410,000. AID 624173, 2012; note: % is set by controls: 0 for no effect and ±100 for the full control effect; nearly all actives have a fitted effect of over 50% in size
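Enzyme and substrate buffer are dispensed first and compound is pin-transferred. ADP at 130 uM final then starts the reaction, which runs 45 min at room temperature. Detection reagent is added for 10 min before luminescence is imaged.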
SARS PLP yeast = qHTS of Yeast-based Assay for SARS-CoV PLP; S. cerevisiae expressing SARS-CoV PLpro, growth rescue; Potency, µM (series often up to 32.9 µM), for the others: top-dose activity, positive = growth rescue, actives largely listed as activators; hit rate 0.19% among 330,000; AID 485353, 2010; calls by dose curve; note: 0% is about no effect; nearly all actives have a fitted effect of over 55% in size
AmpC detergent = qHTS Inhibitors of AmpC Beta-Lactamase (assay with detergent) | P00811 | AmpC hydrolysis of nitrocefin, absorbance 480 nm, 0.01% Triton | Potency, µM (top dose mostly 114 µM), for inactives: top-dose activity change, negative = inhibition, usual class: inhibitors | hit rate 0.041% among 370,000 | AID 485294, 2010;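 note: 0% = no-compound wells and -100% = no-enzyme wells; nearly all actives have a fitted effect of over 25% in size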
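AmpC (5.3 nM in the dispensed reagent) in 20 mM phosphate pH 7.0 with 0.01% (detergent screen) or 0.0001% Triton X-100 was preincubated with compounds for 15 min at room temperature. Nitrocefin was then added from an 800 uM solution, and hydrolysis was followed at 480 nm.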
The depositor's hits bear a star; [ ] = another dose, or the depositor's remark. Most compounds without a hit are left out; they make up all but 3.3% or so of the library. Unless noted, calls come from the whole dose curve; as a rule, active = well fitted curve in the direction sought with a large enough effect; inconclusive = small, poorly fitted or top-dose-only effect, or another doubt; inactive = no such curve, though single readings can be large; an effect the other way counts as inactive or inconclusive. Potency is the fitted concentration of half-maximal effect.

How did C=CCN1C(=O)c2ccc(C(=O)N(C)Cc3ccc(C)o3)cc2C1=O do in these assays?
RE007 growth inh: -12%; Sm TGR block: 50µM*; AmpC inh no detg: 8%; TbPYK inhibitor: -15%; SARS PLP yeast: 4%; AmpC detergent: -1%

Results for CCN1CCOC(=O)C1CC(=O)Nc1ccc(Br)cc1 (stereo not given) ?
Sm TGR block: 7.9µM*; TbPYK inhibitor: 4%; AmpC detergent: -2%

What do the screens show for `CCCCn1c(C23CC4CC(CC(C4)C2)C3)n[nH]c1=S`?
RE007 growth inh: 8%; Sm TGR block: 0%; AmpC inh no detg: -55%; TbPYK inhibitor: 6.3µM*; SARS PLP yeast: inconclusive; AmpC detergent: -10%

What do the screens show for `COCc1ccc(O)c2ncccc12`?
RE007 growth inh: inconclusive; Sm TGR block: -33%; AmpC inh no detg: -1%; TbPYK inhibitor: inconclusive; SARS PLP yeast: -35%; AmpC detergent: 1%

How did S=C(Nc1ccc(Oc2ccc(NC(=S)NC3CCCCC3)cc2)cc1)NC1CCCCC1 do in these assays?
RE007 growth inh: 4%; Sm TGR block: 2%; AmpC inh no detg: -19%; TbPYK inhibitor: -27%; SARS PLP yeast: 11µM*; AmpC detergent: -3%

What do the screens show for `COc1cccc(N2C(=O)CC(N3CCN(c4ccc([N+](=O)[O-])cc4)CC3)C2=O)c1` (stereo not given)?
RE007 growth inh: -3%; Sm TGR block: inconclusive; AmpC inh no detg: 29%; TbPYK inhibitor: 6%; SARS PLP yeast: -1%; AmpC detergent: inconclusive

How did Cc1oc(-c2cccc(Br)c2)nc1Cn1c(=O)cc(-c2ccccc2)c2c(C)nn(C)c21 do in these assays?
Sm TGR block: 2%; TbPYK inhibitor: 2%; AmpC detergent: 7%

What do the screens show for `COC(=O)c1ccccc1NC(=O)/C=C/c1ccco1`?
RE007 growth inh: -10%; Sm TGR block: 40µM*; AmpC inh no detg: -6%; TbPYK inhibitor: -3%; SARS PLP yeast: -2%; AmpC detergent: -16%

How did O=C1CSC(=S)N1N=Cc1ccccc1O do in these assays?
RE007 growth inh: 0%; TbPYK inhibitor: inconclusive

Results for Cc1ccc2c(CN3CCN(C(=O)c4ccco4)CC3)cc(=O)oc2c1C ?
RE007 growth inh: 6%; Sm TGR block: 45µM*; AmpC inh no detg: 33%; TbPYK inhibitor: 5%; SARS PLP yeast: -3%; AmpC detergent: 2%

What do the screens show for `CCS(=O)(=O)N1CCC(n2c(C(F)(F)F)nc3cccnc32)CC1`?
Sm TGR block: -1%; TbPYK inhibitor: 0%; AmpC detergent: 3%

Results for COc1ccc(NC(=O)C(C)N2Cc3ccccc3C2=O)cc1OC (stereo not given) ?
Sm TGR block: 5%; TbPYK inhibitor: 0%; AmpC detergent: -6%

How did NC(=O)CSC1=N/C(=C\c2ccco2)C(=O)N1c1ccc(OC(F)F)cc1 do in these assays?
RE007 growth inh: -3%; Sm TGR block: 45µM*; AmpC inh no detg: -38%; TbPYK inhibitor: -6%; SARS PLP yeast: -1%; AmpC detergent: inconclusive

What do the screens show for `O=[N+]([O-])c1c(NCCCO)cc(N2CCN(Cc3ccc4c(c3)OCO4)CC2)c2nonc12`?
RE007 growth inh: 7%; Sm TGR block: -7%; AmpC inh no detg: 198%; TbPYK inhibitor: -10%; SARS PLP yeast: -4%; AmpC detergent: -10%

How did CCC(C)(C)n1nnnc1C(c1cc2cc(C)cc(C)c2[nH]c1=O)N1CCN(C(=O)c2ccco2)CC1 (stereo not given) do in these assays?
RE007 growth inh: 14%; Sm TGR block: 18µM*; AmpC inh no detg: 36%; TbPYK inhibitor: 0%; SARS PLP yeast: -4%; AmpC detergent: -1%

Results for FC(F)(F)c1cc(-c2ccco2)nc(NCc2cccnc2)n1 ?
RE007 growth inh: 3%; Sm TGR block: 45µM*; AmpC inh no detg: 46%; TbPYK inhibitor: -3%; SARS PLP yeast: -2%; AmpC detergent: 3%

What do the screens show for `Cc1ccc(-c2ccc(CCC(=O)O)n2-c2ccc(C(C)C)cc2)cc1`?
Sm TGR block: 40µM*; TbPYK inhibitor: -10%; AmpC detergent: -10%

How did COC(=O)CSc1nc(N2CCOCC2)c2c(c1C#N)CC(C)(C)OC2 do in these assays?
RE007 growth inh: 2%; Sm TGR block: 23%; AmpC inh no detg: 68%; TbPYK inhibitor: -3%; SARS PLP yeast: 0%; AmpC detergent: 12%

Results for COC(=O)c1nc(NC(=O)C(C)C)n[nH]1 ?
RE007 growth inh: 3%; Sm TGR block: 18µM*; AmpC inh no detg: -17%; TbPYK inhibitor: -13%; SARS PLP yeast: 2%; AmpC detergent: 5%

What do the screens show for `COCCn1c(C)cc(O)c(C(c2cccc(F)c2)N2CCN(c3ccccc3)CC2)c1=O` (stereo not given)?
Sm TGR block: 7.9µM*; TbPYK inhibitor: -1%; AmpC detergent: 0%

Results for O=C(OCCCc1cc2ccccc2c(=O)o1)c1ccccc1C(F)(F)F ?
RE007 growth inh: 7%; Sm TGR block: 11µM*; AmpC inh no detg: -9%; TbPYK inhibitor: 1%; SARS PLP yeast: -5%; AmpC detergent: -4%

Results for CCN(Cc1ccccc1)C(=O)Cn1cc(S(=O)(=O)Cc2cccc(Cl)c2)c2ccccc21 ?
Sm TGR block: 4%; TbPYK inhibitor: 6%[15.4 µM]; AmpC detergent: 2%

How did CC(NC(=O)c1cccc(OC2CCN(C(=O)C3CC3)CC2)c1)c1ccc(F)cc1 (stereo not given) do in these assays?
RE007 growth inh: 12%; Sm TGR block: 6%; AmpC inh no detg: 65%; TbPYK inhibitor: -1%; SARS PLP yeast: 0%; AmpC detergent: -11%

What do the screens show for `Cc1cccc(NCc2ccc(O)c3ncccc23)c1`?
RE007 growth inh: 12%; Sm TGR block: 0.1µM*; AmpC inh no detg: -15%; TbPYK inhibitor: 1%; SARS PLP yeast: -1%; AmpC detergent: 5%

How did COc1ccc(NC(=O)CN(C)CC(=O)c2[nH]c(C)c(C(C)=O)c2C)cc1 do in these assays?
RE007 growth inh: 2%; Sm TGR block: inconclusive; AmpC inh no detg: -30%; TbPYK inhibitor: 3%; SARS PLP yeast: 2%; AmpC detergent: 3%

Results for COc1ccc(C(=O)CSc2nnc(-c3ccco3)c(-c3ccco3)n2)cc1 ?
RE007 growth inh: 8%; AmpC inh no detg: -55%; TbPYK inhibitor: inconclusive; SARS PLP yeast: -1%; AmpC detergent: 9%
